Sampled rows, rich in hits. Any-hit rate of the full collection: about 4.7%.
tim10-1 inh = growth inhibitors of tim10-1 mutant yeast, primary screen, luminescence, uHTS; S. cerevisiae tim10-1 ts strain growth, BacTiter-Glo, 24 h; inhibition, % at 20 µM; 330,000 compounds, 2.2% hits;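 active = inhibition of at least 40%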;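 note: mutant grown at 25 °C; 0% = DMSO wells with yeast and 100% = wells holding no yeast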
tim23-1 inh = growth inhibitors of tim23-1 mutant yeast, primary screen, luminescence, uHTS | S. cerevisiae tim23-1 growth, BacTiter-Glo luminescence, 24 h | inhibition, % at 20 µM | 330,000 compounds, 1.3% hits | AID 463212, 2010;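 active = growth inhibition of the mutant yeast at or above 50%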;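 note: temperature-sensitive mutant grown at 25 °C; plate controls were DMSO-treated mutant yeast for no effect and medium wells lacking yeast for full effect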
TIM10 inh = growth inhibitors of isogenic TIM10 control yeast, primary screen, counter-screen for tim10-1 yeast inhibitor project, luminescence, uHTS. S. cerevisiae TIM10 strain growth, BacTiter-Glo luminescence, 24 h. inhibition, % at 10 µM. 330,000 compounds, 1.4% hits;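 active = inhibition of 40% or more at the single tested concentration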;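 note: wild-type TIM10 isogenic control strain grown at permissive 25 °C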
PfHsp90 set2 = growth inhibition of PfHsp90-expressing yeast, primary screen, antimalarial PfHsp90 inhibitor project, S. cerevisiae, BacTiter-Glo luminescence, single point, set 2; BacTiter-Glo ATP, 48 h; yeast lacking PDR1 and PDR3 efflux regulators; inhibition, % at 9.4 µM; 310,000 compounds, 0.32% hits;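 active = every replicate shows inhibition above about 80%, whatever the replicate mean, limit read from the data; inconclusive = mean inhibition reaches the set limit but some replicate falls short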;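 note: 0% = DMSO neutral controls and 100% = 20 µM radicicol positive controls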
SKKanGAS inh = S. pyogenes SKKanGAS growth inhibitors in kanamycin, primary screen, streptokinase expression inhibitor project, SKKanGAS strain, BacTiter-Glo luminescence; inhibition, % at 7.5 µM; 300,000 compounds, 1.3% hits; 6 h;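 active = mean replicate score, as percent of positive control median, at least 50; inconclusive = mean below 50 but one replicate at or above 50; inactive = mean and every replicate below 50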;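 note: strain carries kanamycin resistance gene driven by streptokinase promoter and grows in 40 µg/ml kanamycin; loss of luminescence reflects streptokinase promoter inhibition or plain growth inhibition; 0% = median of DMSO wells and 100% = positive control at its reference dose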
Calb FLC = C. albicans growth inhibition with fluconazole, primary screen, CaCi-2 strain, Alamar Blue fluorescence; growth inhibition, % (concentration not given with the values); C. albicans CaCi-2 (fluconazole-resistant clinical isolate) + fluconazole, 48 h; 300,000 compounds, 0.57% hits;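 active = growth inhibition above about 58% in most replicates, limit read from the data, passing the limit was not always enough; inconclusive = exactly half the replicates above a set limit; inactive = most replicates below a set limit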;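 note: all wells also contain fluconazole at 8 µg/ml as a sub-toxic cotreatment; 0% = median of DMSO wells and 100% = median of geldanamycin control wells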
tim10-1 conf = growth inhibitors of tim10-1 mutant yeast, confirmation, single concentration, luminescence, S. cerevisiae; S. cerevisiae tim10-1 ts strain growth, BacTiter-Glo, 24 h; inhibition, % at 20 µM; 7,400 compounds, 56% hits; AID 463213, 2010; shares compounds with tim10-1 inh;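 active = inhibition of yeast growth at or above a set limit in either of two repeat tests at 20 µM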;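 note: tim10-1 mutant grown at permissive 25 °C to find synthetic lethal compounds; 0% = DMSO yeast wells and 100% = medium wells without yeast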
tim10 confirm = growth inhibitors of wild-type TIM10 yeast, confirmation, counter-screen for tim10-1 synthetic lethality project, single concentration, luminescence, S. cerevisiae; S. cerevisiae tim10 strain growth, BacTiter-Glo luminescence, 24 h; inhibition, % at 10 µM; shares compounds with TIM10 inh; 4,600 compounds, 63% hits;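 active = inhibition of yeast growth at or above a set limit in either of two replicates at 10 µM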;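 note: this counterscreen used the strain with wild-type TIM10; 0% = yeast with DMSO and 100% = medium wells lacking yeast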
* hit, by the source's call; ? = inconclusive; . = not tested or not shown.

SMILES	tim10-1 inh	tim23-1 inh	TIM10 inh	PfHsp90 set2	SKKanGAS inh	Calb FLC	tim10-1 conf	tim10 confirm
Cc1ccc2c(c1)-c1nc3ccccc3cc1C2=NC1CCCCC1	.	.	.	26.1	.	.	.	.
CC(C)CN1C(=O)/C(=C/c2cccs2)NC1=S	42.8*	49.9	48.2*	-9.9	-1.1	26.4	16.9	40.5*
Cc1ccc(-c2csc3nc[nH]c(=S)c23)cc1	24.2	49.7	6.7	-27.5	33.5	-13.1	.	.
CN(C)c1nc(N)ncc1-c1ccc(Oc2ccccc2)cc1	-27.8	9.7	-36.8	29.8	-0.8	44.7	.	.
O=C(O)CCS(=O)(=O)c1cc(Br)cc2c1N(C(=O)C1CC1)CC2	6.2	12.3	12.6	17.2	11.3	-22.2	.	.
O=C(Nc1ccc(Cl)c(Cl)c1)OCc1cccnc1	49.6*	5.6	43.9*	-36.2	42.6	-12.4	47.2*	30.5*
CC(C)CC(=O)NC(=S)NCCc1ccccc1	46.9*	35.2	45.6*	-11.1	-4.7	-1.1	22.4	14.7
CN(C)CC1CCC/C(=C\c2ccc(OC(=O)c3ccc(Cl)cc3)cc2)C1=O (stereo not given)	.	.	.	2.9	.	.	.	.
CCN(CC)CCOC(=O)c1ccc(NC(=O)/C=C/c2cccs2)cc1	14.7	-0.4	-3.2	-23.2	-5.0	-0.1	.	.
CCOC(=O)c1c(N)sc(C(O)(C(F)(F)F)C(F)(F)F)c1-c1ccc(F)cc1	43.0*	40.5	41.2*	-74.5	6.4	25.4	20.0	20.5
O=C(c1cn(-c2ccccc2)nc1-c1cccnc1)N1CCCC(C(F)(F)F)C1 (stereo not given)	0.6	13.5	-1.2	22.6	-4.0	-2.7	.	.
CCSc1nc2ccccc2n1C(=O)/C=C\c1ccc(OC)c(OC)c1	64.9*	34.7	52.2*	7.7	6.1	15.4	55.9*	-24.0
CCOC(=O)C1CCN(C(=O)c2sc3nc(-c4ccc(F)cc4)cn3c2C)CC1	74.2*	43.2	78.1*	-1.8	-3.0	-4.7	73.8*	69.2*
Cc1nnc(N/N=C/c2cc([N+](=O)[O-])c(N3CCC(C)CC3)cc2N2CCC(C)CC2)n1N	34.1	32.8	26.7	.	32.9	-10.4	.	.
O=C(Nc1cccc(Cl)c1)NC1CCCCC1	41.4*	36.2	49.5*	.	0.2	-1.8	32.5*	22.8
c1ccc2c(c1)nc(CN1CCOCC1)n1c3ccccc3nc21	22.7	13.4	0.7	-5.3	2.3	-0.9	.	.
COc1ccc(S(=O)(=O)n2nc(OC(=O)c3cccs3)cc2N)cc1	44.9*	40.3	44.1*	16.3	6.4	1.1	30.8*	51.7*
O=C(Nc1ccc(S(=O)(=O)Nc2cnc3ccccc3n2)cc1)c1ccc(Cl)cc1Cl	6.0	-2.7	2.8	.	14.8	-6.7	.	.
CCOC(=O)c1ccc(NC(=O)CC2Sc3ncnn3C2=O)cc1 (stereo not given)	61.4*	24.5	75.2*	.	-1.5	-22.8	58.3*	58.3*
Cc1ccc2occ(/C=N/NC(=O)c3ccc(Cl)cc3)c(=O)c2c1	18.9	40.7	5.6	9.2	-2.8	-14.9	.	.
CCOC(=O)C1=C(C)Nc2nc(=S)[nH]n2C1c1ccc(Cl)cc1 (stereo not given)	54.7*	44.3	48.5*	-29.7	-4.5	5.8	44.2*	1.1
Cc1ccc2nc(-c3ccc(Br)o3)oc(=O)c2c1	40.6*	49.6	48.4*	-1.4	3.1	?	34.6*	33.0*
CC(=O)Nc1ccc(S(=O)(=O)N2CCSC2c2ccc(Cl)cc2)cc1 (stereo not given)	52.8*	47.2	40.2*	22.9	2.0	-23.4	38.7*	-25.1
CCSc1nnc(-c2ccc(S(=O)(=O)NCc3cccs3)cc2)o1	45.0*	46.5	45.2*	.	.	7.2	50.1*	30.2*
COc1cc(C(=O)N/N=C/c2ccc(OC(=O)c3ccccc3Cl)cc2)ccc1O	1.2	6.8	12.6	6.4	22.0	3.4	.	.
SMILES	tim10-1 inh	tim23-1 inh	TIM10 inh	PfHsp90 set2	SKKanGAS inh	Calb FLC	tim10-1 conf	tim10 confirm
CN1c2ccccc2Oc2nnc(N3CCN(Cc4ccccc4)CC3)cc21	41.0*	46.6	74.8*	-1.6	6.1	-1.5	54.2*	43.6*
CC(C)(C)C(=O)/C=c1\[nH]c(=O)/c(=C\c2ccccc2F)s1	13.7	-1.4	27.3	-9.2	17.9	-6.0	.	.
COc1ccc(-c2csc(NCCn3c(C)nc4cc(C(F)(F)F)ccc43)n2)cc1	15.3	46.8	12.7	3.9	.	.	.	.
Cc1n[nH]c(C)c1CCCOc1ccccc1	4.8	-12.8	-33.2	-13.6	?	-1.8	.	.
Cc1cc(Sc2nc(N)ncc2[N+](=O)[O-])ncn1	51.4*	41.4	48.7*	39.3	-1.9	105.1*	47.9*	31.9*
COc1ccc(C(=O)O/N=C(/c2cccs2)C(C)(C)C)cc1	-5.0	10.8	-10.4	-19.6	-3.4	-1.9	.	.
Cc1ccc2nc(N3CCN(Cc4nnnn4Cc4ccccc4)CC3)c(C#N)cc2c1	57.9*	32.1	51.0*	-41.2	13.7	-2.7	53.9*	-13.8
CCOC(=O)c1c(N2C(=O)CC(Sc3ccccc3C(=O)O)C2=O)sc2c1CCCC2 (stereo not given)	53.8*	31.2	43.1*	21.5	-6.0	14.6	44.0*	40.5*
CCOC(=O)C1CCN(C(=O)Cn2nc(CC)n3cccc3c2=O)CC1	6.0	-12.7	-11.8	-41.3	-4.6	-2.3	.	.
Cc1ccc(C(=O)NNC(=O)C(NC(=O)c2cccc(C)c2)C(C)C)cc1 (stereo not given)	1.6	2.0	-3.5	-6.3	.	.	.	.
CCCCCN(C(=O)CCC(=O)OCCOc1ccc(OCC)cc1)c1c(N)n(CCCC)c(=O)[nH]c1=O	17.5	7.2	8.2	-3.0	-4.3	0.7	.	.
O=C(c1ccc2c3n(nc2c1)-c1ccccc1CO3)N1CCOCC1	48.4*	49.0	41.4*	29.3	37.1	2.9	51.3*	31.3*
CN(C(=O)CSc1cc(Cl)ccc1Cl)C1CCS(=O)(=O)C1 (stereo not given)	9.6	6.9	4.3	.	.	.	.	.
CC(C)(C)c1ccc(-c2cc(-c3ccccc3O)[nH]n2)cc1	49.2*	43.2	40.9*	20.5	104.2*	17.2	42.1*	21.8
CCNC(=S)N/N=C/c1cccc(OCc2c(F)cccc2Cl)c1	44.3*	30.9	53.3*	-3.1	-1.0	11.2	37.0*	41.1*
